“And” between values parts separate entries of the source, which are not always exact repeats. Identical values can stand only once. Unmarked numbers belong to inactive results. Inconclusive results are not listed. Entries that show only a call come without a potency. The source made the active and inactive calls. Calls come from the whole dose curve; as a rule, active = well fitted curve in the direction sought with a large enough effect; inconclusive = small, poorly fitted or top-dose-only effect, or another doubt; inactive = no such curve, though single readings can be large; an effect the other way counts as inactive or inconclusive.
Tests used:
[1] = Primary qHTS for inhibitors of nuclear receptor binding SET domain protein 2 (NSD2) in an RCH-ACV wild type WT cells (2C) (AID 1645877); settings: RCH-ACV (leukaemia line) NSD2 WT (2C) viability, CellTiter-Glo, 72 h; series mostly up to 44.9 µM; note: nearly all actives have a fitted effect of over 70% in size; note: potency is the fitted concentration of half-maximal effect
[2] = target: Glutathione peroxidase 1 (Homo sapiens) (UniProt P07203); test: Primary qHTS Assay for Inhibitors of Recombinant Selenoprotein Glutathione Peroxidase 1 (GPX1) (AID 1845191); settings: recombinant GPX1, GR-coupled NADPH fluorescence, 15 min; series mostly up to 48.8 µM; note: nearly all actives have a fitted effect of over 65% in size
How it was run: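 GPX1 10 nM, GR 100 nM, GSH 1 mM, NADPH 0.5 mM, CHP 0.5 mM (final). 30-min cpd preincubation, RT. Ex340/Em450 read t=0, t=15 min.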

[3] = target: Phospholipid hydroperoxide glutathione peroxidase GPX4 (Homo sapiens) (UniProt P36969); test: Primary qHTS Assay for Inhibitors of Recombinant Selenoprotein Glutathione Peroxidase 4 (GPX4) (AID 1845192); settings: recombinant GPX4, GR-coupled NADPH fluorescence, 15 min; series mostly up to 50 µM; note: nearly all actives have a fitted effect of over 65% in size
How it was run: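 qHTS, GR-coupled: GPX4 200 nM + cpd 30 min RT → GSH 1 mM, NADPH 0.5 mM, GR 100 nM → CHP 0.5 mM start; fluor 340/450 at t0 and t15 min; no-enzyme wells as control.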

[4] = target: Luciferin 4-monooxygenase (Photinus pyralis) (UniProt P08659); test: Primary firefly luciferase (FLuc) qHTS assay for identification of artifact compounds. (AID 1845220); settings: purified firefly luciferase, luminescence, 5 min; series mostly up to 54.1 µM; note: nearly all actives have a fitted effect of over 60% in size
How it was run: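 qHTS, 15 min compound preincubation with substrate (10 uM luciferin, 10 uM ATP) at RT, then 10 nM FLuc; 5 min; luminescence; % inhibition vs no-enzyme/DMSO controls, 4-parameter Hill fit.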

[5] = Primary fluorescence-based thiol-reactive (MSTI) qHTS assay for identification of artifact compounds. (AID 1845221); settings: MSTI thiol-reactivity probe, 1 h; series mostly up to 53.8 µM; note: nearly all actives have a fitted effect of over 65% in size; note: potency is the fitted concentration of half-maximal effect
How it was run: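 Curve-fitted percent inhibition (4-parameter Hill) derived from fluorescence, Ex 525/Em 598 nm, scaled with Acetyl-MSTI and MSTI; 1 h incubation at room temperature.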

[6] = tested on: Nanoluciferase (engineered Oplophorus gracilirostris luciferase); test: Primary Nanoluciferase (NLuc) qHTS assay for identification of artifact compounds. (AID 1845222); settings: NLuc-conditioned medium, Nano-Glo luminescence, 5 min; series mostly up to 54.1 µM
How it was run: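 Luminescence read-out of secreted NLuc in S16 cell conditioned medium (1:55); compounds tested with 15 min RT preincubation, then Nano-Glo substrate 1:100, 5 min. % inhibition vs no-enzyme and DMSO controls, 4-parameter Hill fit.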

[7] = Primary redox qHTS assay for identification of artifact compounds. (AID 1845223); settings: Amplex Red/HRP redox cycling with DTT, fluorescence; series mostly up to 53.8 µM
How it was run: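 Redox-cycling detection via DTT (250 uM final) oxidation coupled to Amplex Red (25 uM)/HRP (250 mU/mL) in HBSS. 15 min preincubation plus 30 min after DTT, room temperature. Ex/Em 525/598 nm; 4-parameter Hill fit against DMSO and 10 uM DA3003.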

Chain of Phospholipid hydroperoxide glutathione peroxidase GPX4 (Homo sapiens) (P36969 whole entry, looked up): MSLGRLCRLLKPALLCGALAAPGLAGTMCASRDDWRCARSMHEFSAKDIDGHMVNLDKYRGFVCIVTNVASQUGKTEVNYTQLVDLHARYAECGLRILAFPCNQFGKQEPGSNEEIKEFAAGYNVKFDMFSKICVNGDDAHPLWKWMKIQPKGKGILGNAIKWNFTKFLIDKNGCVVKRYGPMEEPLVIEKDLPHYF
Chain of Glutathione peroxidase 1 (Homo sapiens) (P07203 whole entry, looked up): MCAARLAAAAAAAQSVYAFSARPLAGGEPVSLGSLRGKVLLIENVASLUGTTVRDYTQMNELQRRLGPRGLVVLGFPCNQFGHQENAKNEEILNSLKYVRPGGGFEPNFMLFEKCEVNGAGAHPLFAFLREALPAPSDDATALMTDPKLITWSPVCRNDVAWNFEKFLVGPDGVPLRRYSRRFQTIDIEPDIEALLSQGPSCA

## CC1=C(CO)C(=O)O[C@@H]([C@@H](C)[C@H]2CC[C@H]3[C@@H]4C[C@H]5O[C@]56[C@@H](O)C=CC(=O)[C@]6(C)[C@H]4CC[C@]23C)C1
[1]
  Potency: 709 nM (active) and 263 nM (active)
[2]
  Potency: inactive
[3]
  Potency: inactive
[4]
  Potency: inactive
[5]
  Potency: inactive
[6]
  Potency: inactive
[7]
  Potency: inactive

## C[C@H](Nc1ncnc2nc[nH]c12)c1cc2ccc(F)cc2nc1-c1ccccn1
[1]
  Potency: 1.18 µM (active)
[2]
  Potency: inactive
[3]
  Potency: inactive
[4]
  Potency: inactive
[5]
  Potency: inactive
[6]
  Potency: inactive
[7]
  Potency: inactive

## CC12CCC(OC3OC(CO)C(O)C(OC4OC(CO)C(O)C(O)C4O)C3O)CC1=CCC1C2CCC2(C)/C(=C3/COC(=O)C3)CCC12O (stereo unspecified)
[1]
  Potency: inactive
[2]
  Potency: inactive
[3]
  Potency: inactive
[4]
  Potency: inactive
[5]
  Potency: inactive
[6]
  Potency: inactive
[7]
  Potency: inactive

## C=C1C(=O)O[C@H](CCC)[C@H]1C(=O)O
[1]
  Potency: inactive
[2]
  Potency: inactive
[3]
  Potency: inactive
[4]
  Potency: inactive
[5]
  Potency: inactive
[6]
  Potency: inactive
[7]
  Potency: inactive

## CC1CC(O)C2(OC1=O)OC1C(O)C3C4CCC5CC(OC6OC(CO)C(O)C(O)C6OC6OC(C)C(O)C(O)C6O)CCC5(C)C4CCC3(C)C1C2C (stereo unspecified)
[1]
  Potency: inactive
[2]
  Potency: inactive
[3]
  Potency: inactive
[4]
  Potency: inactive
[5]
  Potency: inactive
[6]
  Potency: inactive
[7]
  Potency: inactive

## CC(C)C(C#N)O[C@@H]1O[C@H](CO[C@@H]2O[C@@H](C)[C@H](O)[C@@H](O)[C@H]2O)[C@@H](O)[C@H](O)[C@H]1O (stereo partly specified)
[1]
  Potency: inactive
[2]
  Potency: inactive
[3]
  Potency: inactive
[4]
  Potency: inactive
[5]
  Potency: inactive
[6]
  Potency: inactive
[7]
  Potency: inactive

## C[C@@H]1C(=O)O[C@H]2[C@H](O)C34[C@H]5C[C@@H](C(C)(C)C)C36[C@@H](OC(=O)[C@@H]6O)O[C@@]4(C(=O)O5)[C@@]12O (stereo partly specified)
[1]
  Potency: inactive
[2]
  Potency: inactive
[3]
  Potency: inactive
[4]
  Potency: inactive
[5]
  Potency: inactive
[6]
  Potency: inactive
[7]
  Potency: inactive

## CC1=CCC2C(C)(C)CCC[C@]2(C)[C@@]12CC[C@](C)(CC(=O)O)O2 (stereo partly specified)
[1]
  Potency: inactive
[2]
  Potency: inactive
[3]
  Potency: inactive
[4]
  Potency: inactive
[5]
  Potency: inactive
[6]
  Potency: inactive
[7]
  Potency: inactive

## CCCCOC(=O)NC(=O)C1c2ccccc2Oc2ccccc21
[1]
  Potency: inactive
[2]
  Potency: inactive
[3]
  Potency: inactive
[4]
  Potency: inactive
[5]
  Potency: inactive
[6]
  Potency: inactive
[7]
  Potency: inactive

## CC(C)(O[C@@H]1O[C@H](CO)[C@@H](O)[C@H](O)[C@H]1O)C(OC(=O)/C=C\c1ccc(O)cc1)C(=O)OCc1ccc(O[C@@H]2O[C@H](CO)[C@@H](O)[C@H](O)[C@H]2O)cc1 (stereo partly specified)
[1]
  Potency: inactive
[2]
  Potency: inactive
[3]
  Potency: inactive
[4]
  Potency: inactive
[5]
  Potency: inactive
[6]
  Potency: inactive
[7]
  Potency: inactive

## Cc1[nH]c2ccccc2c1CCNC(=O)c1ccccc1F
[1]
  Potency: inactive
[2]
  Potency: inactive
[3]
  Potency: inactive
[4]
  Potency: inactive
[5]
  Potency: 4.23 µM (active)
[6]
  Potency: inactive
[7]
  Potency: inactive

## CC1=CC(=O)CC(C)(C)[C@H]1/C=C/C(CO)O[C@@H]1O[C@H](CO)[C@@H](O)[C@H](O)[C@H]1O (stereo partly specified)
[1]
  Potency: inactive
[2]
  Potency: inactive
[3]
  Potency: inactive
[4]
  Potency: inactive
[5]
  Potency: 11.7 µM (active)
[6]
  Potency: inactive
[7]
  Potency: inactive

## C=C1C(OC(=O)/C(C)=C\C)[C@@]23CCC4[C@@](C)(CCC[C@@]4(C)C(=O)O)C2CC[C@H]1C3OC(C)=O (stereo partly specified)
[1]
  Potency: inactive
[2]
  Potency: inactive
[3]
  Potency: inactive
[4]
  Potency: inactive
[5]
  Potency: inactive
[6]
  Potency: inactive
[7]
  Potency: inactive

## C=C1CCC2C(C)(COC(C)=O)CCCC2(C)C1CCC(C)CC(=O)O (stereo unspecified)
[1]
  Potency: inactive
[2]
  Potency: inactive
[3]
  Potency: inactive
[4]
  Potency: inactive
[5]
  Potency: inactive
[6]
  Potency: inactive
[7]
  Potency: inactive

## CC(C)(C)NCCCNC(=O)c1cccc(Br)c1
[1]
  Potency: inactive
[2]
  Potency: inactive
[3]
  Potency: inactive
[4]
  Potency: inactive
[5]
  Potency: inactive
[6]
  Potency: inactive
[7]
  Potency: inactive

## C[C@@H]1C[C@@H](O)[C@@]23CO[C@@H](O)[C@@H]2CCC[C@@H]3[C@@]12C[C@@H](c1ccoc1)OC2=O
[1]
  Potency: inactive
[2]
  Potency: inactive
[3]
  Potency: inactive
[4]
  Potency: inactive
[5]
  Potency: inactive
[6]
  Potency: inactive
[7]
  Potency: inactive

## CC1=CC(=O)[C@]2(O[C@@H]3O[C@@H](C)[C@H](O)[C@@H](O)[C@H]3OC(=O)/C=C/c3ccccc3)C=CO[C@@H](O[C@@H]3O[C@H](CO)[C@@H](O)[C@H](O)[C@H]3O)[C@H]12
[1]
  Potency: inactive
[2]
  Potency: inactive
[3]
  Potency: inactive
[4]
  Potency: inactive
[5]
  Potency: 2.51 µM (active)
[6]
  Potency: inactive
[7]
  Potency: inactive

## CCC(O)(C(=O)OCc1ccccc1NC(=O)CCC(=O)O)C(C)O (stereo unspecified)
[1]
  Potency: inactive
[2]
  Potency: inactive
[3]
  Potency: inactive
[4]
  Potency: inactive
[5]
  Potency: inactive
[6]
  Potency: inactive
[7]
  Potency: inactive

## O=C(Nc1ccc(S(=O)(=O)C(F)(F)F)cc1)C1=CCN(c2ncccc2C(F)(F)F)CC1
[1]
  Potency: 10.3 µM (active)
[2]
  Potency: inactive
[3]
  Potency: inactive
[4]
  Potency: inactive
[5]
  Potency: inactive
[6]
  Potency: inactive
[7]
  Potency: inactive

## CC1=CC2/C=C(\C)CC[C@@H](O)[C@@H](O)[C@@H]3O[C@@H]3C(=O)[C@]23C(=O)N[C@@H](CC(C)C)[C@@H]3[C@@H]1C (stereo partly specified)
[1]
  Potency: inactive
[2]
  Potency: inactive
[3]
  Potency: inactive
[4]
  Potency: inactive
[5]
  Potency: inactive
[6]
  Potency: inactive
[7]
  Potency: inactive

## CC1(O)CC(O)C2(O)C=COC(O[C@@H]3O[C@H](CO)[C@@H](O)[C@H](O)[C@H]3O)C12 (stereo partly specified)
[1]
  Potency: inactive
[2]
  Potency: inactive
[3]
  Potency: inactive
[4]
  Potency: inactive
[5]
  Potency: 11.7 µM (active)
[6]
  Potency: inactive
[7]
  Potency: inactive

## COc1ccc(CCO[C@@H]2CCCC[C@H]2N2CC[C@@H](O)C2)cc1OC
[1]
  Potency: inactive
[2]
  Potency: inactive
[3]
  Potency: inactive
[4]
  Potency: inactive
[5]
  Potency: inactive
[6]
  Potency: inactive
[7]
  Potency: inactive

## C=CC(C)(CC/C=C(\C)C(=O)OC)OC1OC(COC(=O)CC(C)(O)CC(=O)O)C(OC2OC(CO)C(O)C(O)C2O)C(O)C1O (stereo unspecified)
[1]
  Potency: inactive
[2]
  Potency: inactive
[3]
  Potency: inactive
[4]
  Potency: inactive
[5]
  Potency: inactive
[6]
  Potency: inactive
[7]
  Potency: inactive

From PubChem BioAssay (NCATS)
